# In PubChem BioAssay (NCI):
# Where “and” joins values, the source holds several entries; their conditions need not be identical. Equal entries are not always repeated. This is part of a sample that, as a whole, favours compounds with a hit. Of some 79,000 tested, about 15% had one in any assay. Values without a mark were called inactive. Calls of active or inactive are those of the source. Cut-off read from the data, not from the text of the source: active = growth inhibition above about 70%; inactive = the rest.
# How the values were obtained:
# [1] = NCI Yeast Anticancer Drug Screen. Data for the rad50 strain (AID 155);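 note: 0% = growth of vehicle-only cultures of the same strain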; conditions: S. cerevisiae rad50 strain growth inhibition; at 50.0 µM; stronger effect = higher value
# Method in brief: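 Relative growth inhibition (compound vs vehicle) was measured in yeast with a defined repair-gene alteration.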
# [2] = NCI Yeast Anticancer Drug Screen. Data for the mec2-1 strain (AID 157); conditions: S. cerevisiae mec2-1 strain, at 50.0 µM, stronger effect = higher value
# Method in brief: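 Each compound was tested on mec2-1 yeast, a strain altered in DNA damage repair or cell cycle control. Growth inhibition is reported relative to vehicle.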
# [3] = NCI Yeast Anticancer Drug Screen. Data for the sgs1 mgt1 strain (AID 161);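 note: 0% = growth of cultures given vehicle only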; conditions: S. cerevisiae sgs1 mgt1 strain, at 50.0 µM, stronger effect = higher value
# Method in brief: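 Read-out: growth inhibition vs vehicle controls. Cells: mutant yeast strain deficient in DNA damage repair.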
# [4] = NCI Yeast Anticancer Drug Screen. Data for the cln2 rad14 strain (AID 165);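 note: 0% = growth equal to vehicle treated cultures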; conditions: S. cerevisiae cln2 rad14 strain, at 50.0 µM, stronger effect = higher value
# Method in brief: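 Test compounds were added to cln2 rad14 yeast cultures; inhibition of growth was then determined by comparison with vehicle treatment.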
# [5] = NCI Yeast Anticancer Drug Screen. Data for the bub3 strain (AID 167); conditions: S. cerevisiae bub3 mutant strain, at 50.0 µM, stronger effect = higher value
# Method in brief: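 Screening used yeast with an engineered genetic alteration affecting cell cycle control. Compound-exposed cultures were compared with vehicle cultures, and reduced growth was taken as inhibition.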
# [6] = NCI Yeast Anticancer Drug Screen. Data for the mlh1 rad18 strain (AID 175); conditions: S. cerevisiae mlh1 rad18 strain growth inhibition; at 50.0 µM; stronger effect = higher value
# Method in brief: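 Inhibition values reflect reduced growth of mutant yeast versus vehicle-treated controls following compound exposure; the mutations affect DNA damage repair.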
SMILES,growth inhibition [1],growth inhibition [2],growth inhibition [3],growth inhibition [4],growth inhibition [5],growth inhibition [6]
CC1CCC2C(C)C3C(CC4C5CC=C6CC(OC7OC(CO)C(O)C(OC8OC(CO)C(O)C(O)C8O)C7OC7OC(C)C(O)C(O)C7O)CCC6(C)C5CCC43C)N2C1 (centres undefined),-3.25% and 9.1%,11.8% and -8.5%,-5.75% and 10.2%,-6.3% and -9.3%,-1.65% and 1.95%,36.5% and 15.3%
N#Cc1cccc([N+](=O)[O-])c1,-17.7%,0.3%,-26.6%,30.8%,-9.7%,-18.9%
C1CN([PH+](N2CC2)N2CC2)CCO1.[C-]#[O+].[C-]#[O+].[C-]#[O+].[C-]#[O+].[C-]#[O+].[Mo],-17.9%,-1.7%,-7.3%,-31.4%,3.9%,3.95%
N/C(=N\S(=O)(=O)c1ccccc1)N[N+](=O)[O-],5.15% and -5.6%,-1.15% and -8.9%,-9.05% and -5.2%,-39.2% and -2.6%,-9.25% and 7.05%,4.45% and -9.75%
COc1cccc(C2CC23C(=O)NC(=O)NC3=O)c1 (centres undefined),-18%,-14.2%,-2.1%,6.6%,-19.2%,-21.2%
CCC(=O)C(c1ccccc1)(c1ccccc1)C(C)CN1CCCCCCC1 (centres undefined),30.3%,12.1%,10.8%,1.9%,10.8%,35.4%
Cc1ccc([As]=[As]c2ccc(C)cc2N)c(N)c1 (centres undefined),-12.3%,-2.8%,-3.95%,-9.95%,9.05%,-9.6%
CCCP(=S)(CCC)P(=S)(CCC)CCC,5.4%,19.4%,20.9%,-2.75%,18%,20.9%
N#CNc1nnnn1-c1ccccc1 (tested in a mixture with another compound),7.7%,9.35%,0.55%,44.4%,11.8%,-16.9%
c1ccc2c(c1)Nc1ccccc1S2,41%,10.1%,17.9%,28.4%,28.5%,34.2%
CCOP(=O)(CN(CCO)CCO)OCC,-5.85%,12%,11.4%,0%,-6.5%,4.25%
CC(N)CN.CC(N)CN.[Cl-].[O]=[Os+2]=[O] (centres undefined),-31%,-13.4%,-16.6%,2.05%,-16.1%,-13.6%
CCOP(=O)(N=S=O)OCC,5.75%,-13.5%,-4.05%,-28.2%,7.95%,-2.2%
CC(C)N(N=O)C(C)C,13.7%,-4.6%,6.85%,1.9%,0.95%,16.5%
CP1(=O)CCC23CCCCC21O3 (centres undefined),7.9%,-34.8%,-2.3%,-20.8%,11.7%,-4.25%
NCCN.NCCN.O=C([O-])CCl.O=C([O-])CCl.[Co+3].[O-][Cl+3]([O-])([O-])[O-],-23.8%,3.45%,-43.2%,8.4%,-18.5%,-9%
CC1(C)SC2C(NC(=O)Cc3ccccc3)C(=O)N2C1C(=O)O (centres undefined) (tested in a mixture with another compound),2.2%,0.85%,13.5%,-2.3%,-12.3%,-11.7%
COc1ccc(C(N)Cc2cc(OC)c(OC)c(OC)c2)cc1 (centres undefined),-14.9%,6.1%,2.9%,-10.5%,7.8%,-8.6%
[O-]c1n[n+](C2CCCCC2)no1,-11.4%,-7.6%,-45.7%,-31.1%,2.4%,-13.4%
COc1nc2ccccc2nc1N1CC1,-3.25%,-31%,-15%,6.9%,-24.6%,-1.65%

SMILES,growth inhibition [1],growth inhibition [2],growth inhibition [3],growth inhibition [4],growth inhibition [5],growth inhibition [6]
[Cl][Sn]([Cl])([c]1ccccc1)[c]1ccccc1.c1ccncc1,96.8% (active),98.8% (active),98.8% (active),97.5% (active),98.1% (active),97.7% (active)
O=C(Nc1ccc(O)cc1)c1c(O)[nH]c(=S)[nH]c1=O,-11.7%,-13.1%,6.25%,-56.5%,1.7%,4.65%
CCOC(=O)c1cc(N(CCCl)CCCl)ccc1OC(=O)CC,3.95%,-6.9%,19.7%,-32.2%,5.85%,30.1%
O=C(O)c1ccc([As](=O)(O)O)cc1,-16.6%,4.3%,17.3%,-35.2%,-18.8%,-4.8%
O=C(O)c1cc[c]([Hg][S]c2ncnc3nc[nH]c23)cc1,99% (active),98.3% (active),98.6% (active),98.2% (active),97.5% (active),98.9% (active)
CN(C)C(=O)Sc1c(Cl)cc(S(=O)(=O)F)cc1[N+](=O)[O-],22.9%,19.1%,27.9%,29.9%,8.9%,20.6%
O=C1CC2OCC=C3CN4CCC56c7ccccc7N1C5C2C3CC46O (centres undefined),25.3%,-21.2%,6.1%,-1.2%,30.7%,-62.1%
CC(=O)[O-].CC(=O)[O-].CC(=O)[O-].CC(=O)[O-].[Mo+2].[Mo+2],-6.5%,2.1%,0.1%,3.25%,1.85%,5.6%
CC1(C)Cc2cccc(C=C(C#N)C#N)c2O1,6.9%,20.6%,3.25%,-63.5%,-6.85%,-3.25%
O=C(O)c1cc(CCl)ccc1O,-0.05%,-7.95%,-15.7%,-14%,4.75%,-1.7%
CCCCN(CCCC)CCc1ccccc1,19.6%,1.8%,8.45%,17.8%,30.4%,17%
COc1ccc2[nH]cc(CCN)c2c1,3.95%,-12.4%,-13.5%,-10.4%,3.6%,-24.1%
CN(C)C(=S)Oc1c(Cl)cc(S(=O)(=O)F)cc1Cl,35.4%,12.9%,15.2%,19.6%,-6.5%,21.4%
COC(=O)c1cccc2cc3cccc[n+]3cc12,3.7%,-5.5%,-9.3%,-35.3%,-1.05%,0.75%
C=C(C)C1(CC(C)C)C(=O)NC(=O)NC1=O,7.4% and 2.9%,6.4% and 0.4%,-7.55% and 1.75%,2.3% and -2.6%,-14.8% and 8.15%,-5.9% and -4.3%
C/C=C/C1(CCCC)C(=O)NC(=O)NC1=O,9.8%,3.35%,4.15%,8.75%,-2.6%,-20.8%
COc1ccc(/C=C/C(=O)c2c(-c3ccccc3)nn(C)c(=O)c2N2CC2C)cc1 (centres undefined),-11.6%,19.9%,-10.4%,-7.2%,-4.8%,-13.4%
NC(CO)Cc1ccccc1 (centres undefined),-1.6% and 0.85%,0.3% and -4%,-1.45% and -4.1%,-21.6% and 4.05%,13.9% and 14.8%,2.05% and -1.35%
C[CH2][Sn]1([CH2]C)[O]OC(c2ccccc2)[O]1 (centres undefined),6.25%,2.75%,18.7%,-3.65%,14.1%,20.3%
